Experimental data reported in PubChem BioAssay (NCATS).
Results filed as inconclusive are left out. Activity calls are given as the source filed them. Unless noted, calls follow the shape of the dose curve; as a rule, active = well fitted curve in either direction with a large enough effect (not every such curve was filed as active); inconclusive = small, poorly fitted or top-dose-only effect, or another doubt; inactive = flat fitted curve, though single readings scatter.

Experiments:
[1] = target: Lysosomal acid glucosylceramidase (Homo sapiens) (UniProt P04062); test: Glucocerebrosidase-p2 (AID 348; in the data active = potency below about 10 µM; also: potency is read from the fitted curve at half-maximal effect); conditions: purified GBA, blue fluorogenic substrate, 40 min
Chain of Lysosomal acid glucosylceramidase (Homo sapiens) (P04062 whole entry, looked up): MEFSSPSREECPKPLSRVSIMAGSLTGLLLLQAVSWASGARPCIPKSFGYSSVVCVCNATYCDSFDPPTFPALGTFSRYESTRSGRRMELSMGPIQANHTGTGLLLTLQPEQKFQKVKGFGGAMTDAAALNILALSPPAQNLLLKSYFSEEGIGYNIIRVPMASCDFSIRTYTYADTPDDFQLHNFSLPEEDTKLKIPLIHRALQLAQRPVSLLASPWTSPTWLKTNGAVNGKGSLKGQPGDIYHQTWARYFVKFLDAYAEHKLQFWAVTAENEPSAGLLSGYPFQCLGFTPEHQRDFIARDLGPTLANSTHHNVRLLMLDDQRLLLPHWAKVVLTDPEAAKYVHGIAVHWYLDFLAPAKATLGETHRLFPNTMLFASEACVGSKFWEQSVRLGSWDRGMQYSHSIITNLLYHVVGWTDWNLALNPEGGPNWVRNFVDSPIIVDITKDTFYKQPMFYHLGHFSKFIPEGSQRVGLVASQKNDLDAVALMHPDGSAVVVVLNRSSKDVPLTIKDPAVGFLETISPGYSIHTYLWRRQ
In short: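 Compounds titrated from 0.6 nM upwards against 0.2 nM enzyme in pH 5.9 citric acid/KH2PO4, taurocholate, tween-20; blue fluorogenic substrate 80 uM, 40 min room temperature, stopped and read Ex 365/Em 440 for AC50.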

[2] = AP1 Signaling Pathway (AID 357); conditions: ME-180 AP-1-bla reporter, EGF-induced, beta-lactamase ratio, 5 h; at 7.69 µM (top of the series) unless noted;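 also: ME-180 reporter cells stimulated with EGF at its EC50 level; % is scaled to controls: 0 for no effect and ±100 for the full control effect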
In short: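 In this screen, ME-180 cells in Opti-MEM with 0.5% dialyzed FBS received EC50 EGF and compound titrations for 5 h. AP-1 reporter beta-lactamase was detected via CCF4 ratio, giving AC50 for positive and negative modulators.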

[3] = Stat Signaling Pathway (AID 446); conditions: ME-180 SIE beta-lactamase reporter, IL-6 stimulated, 5 h; at 7.69 µM (top of the series) unless noted;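 also: ME-180 cervical cancer cells given 40 pM IL-6 alongside compound; SIE-controlled beta-lactamase reporter measured as 460/530 nm FRET emission ratio; % is scaled to controls: 0 for no effect and ±100 for the full control effect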
In short: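 Screening format detects activators and inhibitors alike: ME-180 SIE-bla cells stimulated at 40 pM IL-6 for 5 hrs with compound, then dual-emission beta-lactamase read at 405 nm excitation.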

[4] = target: Glucocorticoid receptor (Homo sapiens) (UniProt P04150); test: GR-GFP Redistribution (AID 450;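 active = compounds whose dose series gives a full or clear partial fitted curve of increased nuclear translocation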; also: potency is read from the fitted curve at half-maximal effect); conditions: U2OS GR-GFP nuclear translocation, laser cytometry, 2 h
Chain of Glucocorticoid receptor (Homo sapiens) (P04150 whole entry, looked up, the tested form may be a part): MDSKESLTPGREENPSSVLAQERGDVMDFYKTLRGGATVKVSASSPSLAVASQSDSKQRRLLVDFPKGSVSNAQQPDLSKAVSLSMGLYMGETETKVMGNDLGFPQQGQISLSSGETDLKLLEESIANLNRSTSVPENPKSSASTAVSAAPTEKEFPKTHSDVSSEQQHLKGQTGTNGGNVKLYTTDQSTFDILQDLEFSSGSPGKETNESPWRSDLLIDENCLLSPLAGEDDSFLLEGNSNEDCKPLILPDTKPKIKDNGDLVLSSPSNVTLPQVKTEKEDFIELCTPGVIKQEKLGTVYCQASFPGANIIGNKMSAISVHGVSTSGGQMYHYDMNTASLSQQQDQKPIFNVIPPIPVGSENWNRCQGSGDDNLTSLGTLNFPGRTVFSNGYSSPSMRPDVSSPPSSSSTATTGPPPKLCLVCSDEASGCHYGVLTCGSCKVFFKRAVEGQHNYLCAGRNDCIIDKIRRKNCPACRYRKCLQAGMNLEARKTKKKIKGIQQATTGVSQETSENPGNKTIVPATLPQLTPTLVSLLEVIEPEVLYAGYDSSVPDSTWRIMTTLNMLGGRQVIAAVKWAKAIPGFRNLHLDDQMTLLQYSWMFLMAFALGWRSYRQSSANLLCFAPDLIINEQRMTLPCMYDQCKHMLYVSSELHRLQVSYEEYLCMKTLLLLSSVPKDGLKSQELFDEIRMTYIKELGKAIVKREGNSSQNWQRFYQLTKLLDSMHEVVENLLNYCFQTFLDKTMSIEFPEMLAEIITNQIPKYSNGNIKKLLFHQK

[5] = target: Glucocorticoid receptor (Homo sapiens) (UniProt P04150); test: GR-EFC Redistribution (AID 451; calls by dose curve; also: potency is read from the fitted curve at half-maximal effect); conditions: CHO-K1 GR-EFC translocation, beta-gal luminescence, 2 h
In short: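 CHO-K1 cells expressing nuclear EA and GR-ED fragments of b-gal; compounds titrated up to 46 uM final, 2 h at 37 C. GR nuclear translocation read as complemented b-gal luminescence after 1 h RT detection.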

[6] = target: Mitogen-activated protein kinase 10 (Mus musculus) (UniProt Q61831); test: JNK3 AlphaScreen Assay (AID 530); conditions: JNK3 lysate, c-Jun phosphorylation; series mostly up to 11.4 µM;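 also: kinase came from lysate of stimulated human HepG2 cells; signal reports phosphorylation of biotinylated GST-cJun 1-79 at Ser73 with 10 µM ATP; % is scaled to controls: 0 for no effect and ±100 for the full control effect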
In short: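 qHTS format: compounds tested as titrations against IL-1beta/TNF-alpha-activated HepG2 lysate JNK3 with biotin-GST-cJun substrate and 10 uM ATP at room temperature. Loss of anti-phospho-cJun AlphaScreen signal indicates inhibition.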

[7] = target: 3',5'-cyclic-AMP phosphodiesterase 4B (Homo sapiens) (UniProt Q07343); test: qHTS Assay for Inhibitors of PDE-IV (AID 607; active = well fitted activation curve with a large enough effect in the main read-out, with a control signal flat, not every such curve was filed as active; also: % of control where 0% means no effect); conditions: HEK293 ACTOne CNG channel cells, membrane potential fluorescence; series mostly up to 22.9 µM
Chain of 3',5'-cyclic-AMP phosphodiesterase 4B (Homo sapiens) (Q07343 whole entry, looked up): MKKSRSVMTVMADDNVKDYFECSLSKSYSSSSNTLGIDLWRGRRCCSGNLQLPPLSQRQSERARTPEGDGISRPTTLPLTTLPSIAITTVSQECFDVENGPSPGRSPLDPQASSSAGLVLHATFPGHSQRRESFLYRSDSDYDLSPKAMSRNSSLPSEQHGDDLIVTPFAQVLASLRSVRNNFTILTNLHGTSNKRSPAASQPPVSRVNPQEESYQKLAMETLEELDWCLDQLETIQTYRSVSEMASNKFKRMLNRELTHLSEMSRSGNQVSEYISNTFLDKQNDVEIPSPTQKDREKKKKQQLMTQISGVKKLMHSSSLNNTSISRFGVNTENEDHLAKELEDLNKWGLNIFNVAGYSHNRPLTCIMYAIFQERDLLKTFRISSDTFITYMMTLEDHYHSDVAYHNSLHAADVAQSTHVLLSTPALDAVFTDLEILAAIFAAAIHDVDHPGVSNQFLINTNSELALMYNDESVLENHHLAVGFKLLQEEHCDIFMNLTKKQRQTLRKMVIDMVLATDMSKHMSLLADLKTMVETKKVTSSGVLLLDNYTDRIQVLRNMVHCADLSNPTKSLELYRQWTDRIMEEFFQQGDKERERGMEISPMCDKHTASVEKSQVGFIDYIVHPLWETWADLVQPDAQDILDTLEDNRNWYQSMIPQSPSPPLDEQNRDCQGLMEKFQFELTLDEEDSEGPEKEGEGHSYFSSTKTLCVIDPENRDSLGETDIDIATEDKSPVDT
In short: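 The readout is membrane depolarisation from a cAMP-sensing CNG channel, detected with a potential dye at ex 535/em 590. Cells were HEK293-derived (endogenous PDE-IV) at 1000 cells/well, titrated up to 22.9 uM final.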

[8] = target: Cytochrome P450 3A4 (Homo sapiens) (UniProt P08684); test: qHTS Assay for Activators of Cytochrome P450 3A4 (AID 885; active = well fitted curve in the direction sought with a large enough effect; an effect the other way counts as inactive or inconclusive; also: nearly all actives have a fitted effect of over 65% in size); conditions: recombinant CYP3A4, Luciferin-PPXE luminescence, 60 min; series mostly up to 11.4 µM
Chain of Cytochrome P450 3A4 (Homo sapiens) (P08684 whole entry, looked up): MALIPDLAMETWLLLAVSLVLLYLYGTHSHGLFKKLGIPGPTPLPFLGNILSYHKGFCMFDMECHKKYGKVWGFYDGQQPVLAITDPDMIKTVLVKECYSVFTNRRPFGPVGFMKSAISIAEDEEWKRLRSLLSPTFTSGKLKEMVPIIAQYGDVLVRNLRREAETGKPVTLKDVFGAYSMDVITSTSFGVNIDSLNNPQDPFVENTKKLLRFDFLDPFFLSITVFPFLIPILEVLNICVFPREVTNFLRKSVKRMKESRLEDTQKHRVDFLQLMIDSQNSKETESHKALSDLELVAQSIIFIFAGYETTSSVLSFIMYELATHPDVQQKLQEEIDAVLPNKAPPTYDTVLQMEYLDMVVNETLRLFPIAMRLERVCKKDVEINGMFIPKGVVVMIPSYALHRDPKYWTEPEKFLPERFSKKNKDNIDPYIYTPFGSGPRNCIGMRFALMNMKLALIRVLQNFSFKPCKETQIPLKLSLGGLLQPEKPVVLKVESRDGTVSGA
In short: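 Steps: enzyme/substrate mix dispensed; compound added, 10 min RT; NADPH regeneration solution added, 60 min RT; luciferin detection buffer stops reaction; 20 min later luminescence measured.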

[9] = target: Cytochrome P450 2C19 (Homo sapiens) (UniProt P33261); test: qHTS Assay for Inhibitors and Substrates of Cytochrome P450 2C19 (AID 899; active = well fitted curve in the direction sought with a large enough effect; an effect the other way counts as inactive or inconclusive; also: nearly all actives have a fitted effect of over 60% in size; also: potency is read from the fitted curve at half-maximal effect; as to activity, negative = inhibition: % is scaled to controls: 0 for no effect and ±100 for the full control effect); conditions: recombinant CYP2C19, luciferin-H EGE luminescence; series mostly up to 11.4 µM
Chain of Cytochrome P450 2C19 (Homo sapiens) (P33261 whole entry, looked up): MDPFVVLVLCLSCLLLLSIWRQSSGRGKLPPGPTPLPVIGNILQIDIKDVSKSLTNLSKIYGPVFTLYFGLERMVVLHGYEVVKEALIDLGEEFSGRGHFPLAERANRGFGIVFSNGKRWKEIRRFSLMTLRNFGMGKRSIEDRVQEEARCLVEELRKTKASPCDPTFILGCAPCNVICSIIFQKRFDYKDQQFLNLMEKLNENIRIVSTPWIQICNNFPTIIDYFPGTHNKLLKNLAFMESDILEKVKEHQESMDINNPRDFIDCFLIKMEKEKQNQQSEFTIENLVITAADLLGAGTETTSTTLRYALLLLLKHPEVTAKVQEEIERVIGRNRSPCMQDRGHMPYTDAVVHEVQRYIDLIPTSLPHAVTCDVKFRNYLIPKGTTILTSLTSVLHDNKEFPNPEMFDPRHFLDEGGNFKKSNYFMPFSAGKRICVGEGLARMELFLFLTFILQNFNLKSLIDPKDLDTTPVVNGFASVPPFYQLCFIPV
In short: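 Luminescent read-out of luciferin formed from Luciferin-H EGE (10uM, equal to KM). Enzyme 5nM in 50mM KPO4; compound added, 10 min at 37C, then NADPH regenerating system for 60 min at 37C. Full inhibition defined by 57uM ketoconazole.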

[10] = qHTS Assay for Identification of Small Molecule Agonists for Hypoxia Response Element Signaling Pathway (AID 914; active = well fitted activation curve with a large enough effect in the signal ratio, with a control signal flat, not every such curve was filed as active; the % refers to the signal ratio; also: % of control where 0% means no effect); conditions: ME-180 (cervical carcinoma) HRE-bla reporter, beta-lactamase ratio, CoCl2, 17 h; activation: hits give high values
In short: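 Positive modulation of EC50 CoCl2-induced hypoxia response element signaling is measured in ME-180 cells with a beta-lactamase reporter. Compounds are titrated, incubation runs 17 hours, and %Activity derives from the blue/green ratio.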

[11] = target: Cytochrome P450 2C9 (Homo sapiens) (UniProt P11712); test: qHTS Assay for Inhibitors and Substrates of Cytochrome P450 2C9 (AID 883; active = well fitted curve in the direction sought with a large enough effect; an effect the other way counts as inactive or inconclusive; also: potency is read from the fitted curve at half-maximal effect; nearly all actives have a fitted effect of over 60% in size); conditions: recombinant CYP2C9, luciferin-H luminescence, 60 min; series mostly up to 11.4 µM
Chain of Cytochrome P450 2C9 (Homo sapiens) (P11712 whole entry, looked up): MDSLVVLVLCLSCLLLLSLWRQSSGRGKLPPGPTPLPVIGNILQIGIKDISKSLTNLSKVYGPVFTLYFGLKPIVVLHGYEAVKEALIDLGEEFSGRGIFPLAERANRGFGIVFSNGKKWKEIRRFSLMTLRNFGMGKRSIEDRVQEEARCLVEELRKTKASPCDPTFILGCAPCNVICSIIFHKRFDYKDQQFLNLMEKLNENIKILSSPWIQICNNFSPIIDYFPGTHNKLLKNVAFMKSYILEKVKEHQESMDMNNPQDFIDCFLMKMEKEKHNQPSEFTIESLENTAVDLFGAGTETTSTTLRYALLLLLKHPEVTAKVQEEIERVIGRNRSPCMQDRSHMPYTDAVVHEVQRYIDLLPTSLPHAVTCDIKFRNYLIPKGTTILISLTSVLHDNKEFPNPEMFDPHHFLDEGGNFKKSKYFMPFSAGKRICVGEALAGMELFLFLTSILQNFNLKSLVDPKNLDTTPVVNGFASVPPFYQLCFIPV
In short: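 10nM CYP2C9 + 100uM Luciferin-H (=KM), 25mM KPO4; cpd 10 min 37C; NADPH regen, 60 min 37C; stop/detect with P450 Glo-Buffer 20 min; luminescence. Norm. to 57uM sulphaphenazole as full inhibition.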

COC(=O)c1ccc(CCc2cc(O)ccc2O)cc1
active: Potency [9] 3.16 µM
inactive: Potency [1] > 11.4 µM | activity change, negative = inhibition [2] -7.43% | activity, negative = inhibition [3] -16.8% | Potency [4] > 46 µM | Potency [5] > 9.22 µM | Potency [6] | Potency [7] | Potency [8]

O=C(CCN1CCCCC1)c1csc2ccccc12
inactive: Potency [1] > 11.4 µM | activity change, negative = inhibition [2] -4.73% | activity, negative = inhibition [3] -9.72% | Potency [4] > 46 µM | Potency [5] > 9.22 µM | Potency [6] | Potency [7] | activation [10] -7.69%

O=C(O)[C@@H](O)[C@H](O)C(=O)O
inactive: Potency [1] > 11.4 µM | activity change, negative = inhibition [2] -6.26% | Potency [4] > 46 µM | Potency [5] > 9.22 µM | Potency [6] | Potency [7]

Cc1c(Cl)cc(C(C)(C)C)c(O)c1Cc1c(C)c(Cl)cc(C(C)(C)C)c1O
inactive: Potency [1] > 11.4 µM | activity change, negative = inhibition [2] 10.4% | Potency [4] > 46 µM | Potency [5] > 9.22 µM | Potency [6] | Potency [7]

COc1ccc(CC[N@+]2(C)COc3cc4oc(=O)cc(C)c4cc3C2)cc1OC
inactive: Potency [1] 11 µM | activity change, negative = inhibition [2] 10.2% | activity, negative = inhibition [3] 5.96% | Potency [4] > 46 µM | Potency [5] > 9.22 µM | Potency [7]

CC1CCN(CC[S-])CC1.O.O.[Cl][Pt]
inactive: Potency [1] > 11.4 µM | activity change, negative = inhibition [2] 29.8% | Potency [4] > 46 µM | Potency [5] > 9.22 µM | Potency [6] | Potency [7]

COc1cccc2c1C(=N)c1c(O)c3c(c(O)c1C2=O)C[C@](O)(C(C)=O)C[C@@H]3O[C@H]1C[C@H](N)[C@@H](O)[C@H](C)O1
inactive: Potency [1] > 11.4 µM | activity change, negative = inhibition [2] -2.66% | Potency [4] > 46 µM | Potency [5] > 9.22 µM | Potency [7]

O=C(c1ccc([N+](=O)[O-])cc1)[C@@H](Br)[C@@H](Br)c1ccnc2ccccc12
active: Potency [11] 3.16 µM
inactive: Potency [1] > 11.4 µM | activity change, negative = inhibition [2] -11.4% | Potency [4] > 46 µM | Potency [6] | Potency [7] | Potency [8]

O=C1c2ccccc2-c2ccc(N(Cc3ccc(Br)cc3)Cc3ccc(Br)cc3)cc21
inactive: Potency [1] > 11.4 µM | activity change, negative = inhibition [2] -16.3% | activity, negative = inhibition [3] 4.89% | Potency [4] > 46 µM | Potency [5] > 9.22 µM | Potency [7]

c1ccc2c[n+](CCCC[n+]3ccc4ccccc4c3)ccc2c1
inactive: Potency [1] > 11.4 µM | activity change, negative = inhibition [2] 9.12% | activity, negative = inhibition [3] -5.69% | Potency [4] > 46 µM | Potency [6] | Potency [7]

c1cc(CSc2ncnc3nc[nH]c23)ccn1
inactive: Potency [1] > 11.4 µM | activity change, negative = inhibition [2] 10.4% | activity, negative = inhibition [3] -2.3% | Potency [4] > 46 µM | Potency [6] | Potency [7] | activation [10] -3.44%

c1cncc(CSc2ncnc3nc[nH]c23)c1
inactive: Potency [1] > 11.4 µM | activity change, negative = inhibition [2] -2.25% | activity, negative = inhibition [3] 8.79% | Potency [4] > 46 µM | Potency [5] > 9.22 µM | Potency [6] | Potency [7]

Cc1cc(Nc2ccc(N=Nc3ccc(O)c4ncccc34)cc2)nc(C)n1
inactive: Potency [1] > 11.4 µM | activity change, negative = inhibition [2] 9.64% | Potency [4] > 46 µM | Potency [5] > 9.22 µM | Potency [6] | Potency [7]

NC(CSS(=O)(=O)O)=N[C@@H]1C[C@H]2CC[C@@H]1C2
inactive: Potency [1] > 11.4 µM | activity change, negative = inhibition [2] 16.8% | activity, negative = inhibition [3] -5.27% | Potency [4] > 46 µM | Potency [5] > 9.22 µM | Potency [6] | Potency [7] | Potency [9]

CN(C)C(=O)C1CCN(Cc2c[nH]c3ccccc23)CC1
inactive: Potency [1] > 11.4 µM | activity change, negative = inhibition [2] -1.75% | activity, negative = inhibition [3] -4.74% | Potency [4] > 46 µM | Potency [5] > 9.22 µM | Potency [6] | Potency [7] | activation [10] 16.5%
